Assay outcomes: PubChem, National Center for Advancing Translational Sciences (NCATS)
TDP1 cell CPT – qHTS for Inhibitors of human tyrosyl-DNA phosphodiesterase 1 (TDP1): qHTS in cells in presence of CPT. Potency, µM (titrated, usually from 46.2 µM), for inactives: at the top dose activity change, negative = growth inhibition, hits mostly inhibitors. chicken DT40 Tdp1-/-;hTDP1 cells + 20 nM CPT, ATP luminescence, 48 h. 12% of 420,000 active; note: nearly all actives have a fitted effect of over 55% in size
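Chicken DT40 Tdp1-/- cells stably complemented with human TDP1 were seeded at 400 cells/well in medium containing 20 nM camptothecin, exposed to pin-transferred compounds, and grown at 37 °C for at least 48 hr. Viability was read as ATP luminescence.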
HT1080 IDH1KD tx – qHTS for induction of synthetic lethality in tumor cells producing 2HG: qHTS for the HT-1080-IDH1KD cell line | HT-1080 IDH1 knockdown viability, ATP luminescence, 48 h | 2% of 360,000 active | AID 686971, 2013 | Potency, µM (top dose mostly 46.1 µM), inactives show at the highest dose activity, negative = toxicity, hits mostly cytotoxic;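 note: 0% = DMSO wells and -100% = cell-free medium wells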
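IDH1KD HT-1080 cells, 750/well, RPMI + 5% FBS; compound pinned after 2 h settling; 48 h, 37 °C; CellTiter-Glo luminescence; % activity normalised to DMSO and no-cell wells; curves fitted, classed by r2 and efficacy.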
TDP1 cell noCPT – qHTS for Inhibitors of human tyrosyl-DNA phosphodiesterase 1 (TDP1): qHTS in cells in absence of CPT | AID 686978, 2013 | Potency, µM (series often up to 46.2 µM), for the others: at the top dose activity change, negative = growth inhibition, actives largely listed as inhibitors | 15% of 420,000 active | DT40 Tdp1-/- hTDP1 cells, no CPT, ATP luminescence, 48 h; note: nearly all actives have a fitted effect of over 55% in size
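Camptothecin absent (DMSO only). Human TDP1-complemented DT40 knockout cells, 400 cells/well, 37 °C for minimum 48 hr; ATP measured via CellTiter-Glo, 30 min dark incubation, luminescence.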
HT1080NT lethal – qHTS for induction of synthetic lethality in tumor cells producing 2HG: qHTS for the HT-1080-NT fibrosarcoma cell line; AID 686970, 2013; Potency, µM (top dose mostly 46.1 µM), inactives show at the highest dose activity, negative = less viability, most hits filed as cytotoxic; 1.6% of 360,000 active; HT-1080-NT fibrosarcoma viability, CellTiter-Glo ATP luminescence, 48 h;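 note: NT is the 2HG producing partner of a matched IDH1 knockdown line; 0% = DMSO-treated cells and -100% = media-only wells without cells; nearly all actives have a fitted effect of over 55% in size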
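Viability of the 2HG-overproducing fibrosarcoma line after 48 hours of compound exposure at 37 degrees C was determined by luminescence with CellTiter-Glo, and concentration-effect curves were then fitted and categorized.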
KB-3-1 tox – qHTS assay for MDR1-selective chemotherapeutics: Primary screen using the parental adenocarcinoma cell KB-3-1 | 1.4% of 400,000 active | Potency, µM (titrated, usually from 46.1 µM), actives largely listed as cytotoxic | AID 1347075, 2019 | KB-3-1 viability, CellTiter-Glo ATP luminescence, 72 h; note: nearly all actives have a fitted effect of over 60% in size
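Here the drug-naive KB-3-1 line serves as comparator for MDR sub-line selectivity; cells received compound titrations, 72 h at 37 °C, then CellTiter-Glo readout.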
KB-V1 cytotox – qHTS assay for MDR1-selective chemotherapeutics: Primary screen using the drug-selected MDR subline cells KB-V1 | Potency, µM (series often up to 46.1 µM), hits mostly cytotoxic | AID 1347076, 2019 | KB-V1 MDR cells viability, CellTiter-Glo, 72 h | 3.4% of 400,000 active; note: nearly all actives have a fitted effect of over 60% in size
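Readout: CellTiter-Glo luminescence, 10 min after addition. Cells: KB-V1 MDR subline, 72 h at 37 degrees C with compound. Analysis: corrected, normalized data fitted to concentration-effect curves.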
* hit, by the source's call; i = inactive; ? = inconclusive; nt = no result given; ! = repeats disagree. A selection: hits, their analogues and other compounds. The true share with any hit is near 19%. Calls come from the whole dose curve; as a rule, active = well fitted curve in the direction sought with a large enough effect; inconclusive = small, poorly fitted or top-dose-only effect, or another doubt; inactive = no such curve, though single readings can be large; an effect the other way counts as inactive or inconclusive. Unless noted, % is set by controls: 0 for no effect and ±100 for the full control effect; potency is the fitted concentration of half-maximal effect.

SMILES	TDP1 cell CPT	HT1080 IDH1KD tx	TDP1 cell noCPT	HT1080NT lethal	KB-3-1 tox	KB-V1 cytotox
CCOc1ccc(C(=O)NC(=S)Nc2ccc(N3CCCCC3)cc2)cc1[N+](=O)[O-]	12µM*	1%	?	2%	i	i
Oc1ccc(C=NNC(=S)Nc2ccccc2)nc1	5.2µM*	4.6µM*	5.2µM*	?	16µM*	i
CCOC(=O)c1c(NC(=O)CCCOc2ccc(Cl)cc2)sc2c1CCC2	-11%	nt	-12%	nt	i	i
CN(C)C=Nc1ncc2c3ccccc3n(CCN(C)C)c2c1C#N	21µM*	-10%	23µM*	-9%	?	?
CN(Cc1ccccc1)CC(O)COc1ccc(CNCc2cccnc2)cc1 (configuration not stated)	23µM*	?	?	-9%	i	i
CC(=O)Nc1ccc(NC(=O)c2c(-c3ccccc3Cl)noc2C)cc1	0%	6%	8%	4%	i	i
COc1ccc(-c2ccc(C(=O)N3CCN(C)CC3)c3occc23)c(C)c1	15µM*	-1%	6.5µM*	-16%	i	i
COc1ccc(CNC(=O)c2ccc(S(=O)(=O)N3CC(C)CC(C)C3)cc2)cc1OC (configuration not stated)	?	-8%	?	-4%	i	7.3µM*
O=C(N/N=C/c1ccccn1)c1cc(Br)ccc1O	?	?	?	-20%	i	i
C[C@@]12C(=O)N(c3ccc(Br)cc3)C(=O)N1[C@@H]1c3ccccc3OC[C@@H]1[C@H]2c1ccccc1	?	5%	18µM*	2%	i	i
CCN(CC)C(=O)c1ccc(-c2nnc(Nc3ccc(C(=O)NC)cc3)c3ccccc23)cc1	15µM*	-5%	?	-6%	i	i
Clc1ccc2nc(C3CCCCC3)c(Cc3ccsc3)n2c1	23µM*	-23%	?	-30%	?	?
CC(C)CC1C(=O)N(Cc2cn(CCC3OCCCO3)nn2)CCS(=O)(=O)N1Cc1ccc(-c2ccccc2)cc1 (configuration not stated)	?	-1%	?	1%	i	i
COc1ccc(CCN2CCCC(CN(C)Cc3cccc(OC)c3)C2)cc1 (configuration not stated)	?	?	?	?	i	i
Cc1ccc(-c2cc(C(=O)NCc3ccccn3)c3ccccc3n2)cc1	?	-21%	16µM*	-12%	i	i
CSCCC(=O)N1CCC(n2nccc2NC(=O)CCc2ccccc2)CC1	2%	2%	17%	0%	nt	nt
Cc1cc(C)cc(Nc2nc3ccccc3nc2-n2nc(C)cc2C)c1	10%	nt	3%	nt	i	i
COc1cccc(-c2nc(=S)c3c(o2)CCCC3)c1	-13%	3%	-19%	9%	i	i
CCCc1nnc(NC(=O)CCS(=O)(=O)Cc2ccccc2)s1	?	12%	?	?	i	i
Cc1ccccc1NC(=O)C(Cl)=C(Cl)Cl	21µM*	?	23µM*	?	?	?
O=C(Cc1ccc([N+](=O)[O-])cc1)OCc1ccc([N+](=O)[O-])cc1	9%	12%	-15%	-3%	i	i
COc1ccc(CCNC(=O)c2cccc(S(=O)(=O)N3CCCCC3)c2)cc1	?	-8%	?	-6%	i	i
COc1cc2c(cc1OC)C(C)N(C(=O)c1ccc(C)o1)CC2 (configuration not stated)	26µM*	?	21µM*	?	?	16µM*
Cc1ccc(S(=O)(=O)N2CCN(c3nc(-c4ncco4)nc4ccccc34)CC2)cc1	11µM*	-7%	11µM*	-9%	nt	nt
